Laboratory results from PubChem BioAssay AID1159580 (chemical genetic matrix, 2015).
“And” between values parts separate entries of the source, which are not always exact repeats. Equal entries are not always repeated. The whole screen tested about 5,500 compounds, of which about 2,000 (36%) were called active. Another 18% or so got no clear call; they are omitted. Cut-off read from the data, not from the text of the source: active = normalized growth mostly below about 0.91 (no sharp cut-off); inconclusive = no clear call, values can overlap the other calls; inactive = mostly above about 0.92. Some of the results follow.

Assay: chemical genetic growth profiling, strain panel (AID 1159580);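 note: tested at 20 µM; growth read once vehicle control cultures reached saturation at 30 °C; 1 = growth at the plate median or of vehicle wells; lower values mean less growth of the strain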
Details: growth OD

Measured: normalized growth

CN1C(=O)CCS(=O)(=O)C1c1ccc(Cl)cc1 (stereo unspecified)
inactive: S. cerevisiae deletion strains, locus YJR075W, strain HOC1, hits give low values 1.04 and 1.02 | S. cerevisiae deletion strains, locus YKL009W, strain mrt4, hits give low values 1.03 | S. cerevisiae deletion strains, locus YKL068W, hits give low values 1.01 | S. cerevisiae deletion strains, locus YKL085W, strain MDH1 (second series), hits give low values 1.01 | S. cerevisiae deletion strains, locus YKL085W, strain MDH1, hits give low values 1.01 | S. cerevisiae deletion strains, locus YKL160W, strain elf1, hits give low values 1.02 | S. cerevisiae deletion strains, locus YKL190W, strain CNB1, hits give low values 1.01 | S. cerevisiae deletion strains, locus YKR001C, strain vps1, hits give low values 1.01 | S. cerevisiae deletion strains, locus YKR026C, strain gcn3, hits give low values 0.976 | S. cerevisiae deletion strains, locus YKR091W, strain srl3, hits give low values 0.984 | S. cerevisiae deletion strains, locus YLL001W, strain dnm1, hits give low values 0.979 | S. cerevisiae deletion strains, locus YLL026W, hits give low values 0.999 | S. cerevisiae deletion strains, locus YLL041C, strain sdh2, hits give low values 0.984 | S. cerevisiae deletion strains, locus YLR027C, strain aat2, hits give low values 0.998 | S. cerevisiae deletion strains, locus YLR039C, strain RIC1, hits give low values 1.04 | S. cerevisiae deletion strains, locus YLR058C, strain SHM2, hits give low values 1.01 | S. cerevisiae deletion strains, locus YLR102C, strain apc9, hits give low values 1.01 | S. cerevisiae deletion strains, locus YLR113W, strain HOG1, hits give low values 0.99 | S. cerevisiae deletion strains, locus YLR221C, strain rsa3, hits give low values 0.978 | S. cerevisiae deletion strains, locus YLR258W, strain gsy2, hits give low values 0.988 | S. cerevisiae deletion strains, locus YLR262C, strain YPT6 (second series), hits give low values 0.987 | S. cerevisiae deletion strains, locus YLR262C, strain YPT6, hits give low values 1.06 | S. cerevisiae deletion strains, locus YLR268W, strain sec22, hits give low values 1.06 | S. cerevisiae deletion strains, locus YLR320W, strain mms22, hits give low values 0.939 | S. cerevisiae deletion strains, locus YLR330W, strain CHS5, hits give low values 1.01 | S. cerevisiae deletion strains, locus YLR342W, strain FKS1 (second series), hits give low values 1.01 | S. cerevisiae deletion strains, locus YLR342W, strain FKS1, hits give low values 1.01 | S. cerevisiae deletion strains, locus YLR357W, strain rsc2, hits give low values 0.954 | S. cerevisiae deletion strains, locus YLR370C, strain arc18, hits give low values 0.991 | S. cerevisiae deletion strains, locus YLR371W, strain rom2, hits give low values 1.02 | S. cerevisiae deletion strains, locus YLR384C, strain iki3, hits give low values 0.996 | S. cerevisiae deletion strains, locus YLR418C, strain cdc73, hits give low values 1.02 | S. cerevisiae deletion strains, locus YML016C, strain PPZ1, hits give low values 1.01 | S. cerevisiae deletion strains, locus YML032C, strain rad52, hits give low values 1.04 | S. cerevisiae deletion strains, locus YML120C, strain ndi1, hits give low values 0.948 | S. cerevisiae deletion strains, locus YML124C, strain tub3, hits give low values 1.01 | S. cerevisiae deletion strains, locus YMR058W, strain fet3, hits give low values 0.979 | S. cerevisiae deletion strains, locus YMR078C, strain ctf18, hits give low values 1.02 | S. cerevisiae deletion strains, locus YMR125W, strain sto1, hits give low values 0.982 | S. cerevisiae deletion strains, locus YMR129W, hits give low values 0.974 | S. cerevisiae deletion strains, locus YMR205C, strain PFK2, hits give low values 0.947 | S. cerevisiae deletion strains, locus YMR223W, strain ubp8, hits give low values 1 | S. cerevisiae deletion strains, locus YMR231W, strain pep5, hits give low values 0.987 | S. cerevisiae deletion strains, locus YMR263W, strain SAP30, hits give low values 1.02 and 0.996 | S. cerevisiae deletion strains, locus YMR307W, strain GAS1, hits give low values 1 and 0.99 | S. cerevisiae deletion strains, locus YNL067W, strain RPL9B, hits give low values 1.03 | S. cerevisiae deletion strains, locus YNL071W, strain lat1, hits give low values 0.979 | S. cerevisiae deletion strains, locus YNL128W, strain TEP1, hits give low values 1.03 | S. cerevisiae deletion strains, locus YNL153C, strain GIM3, hits give low values 1.02 and 0.995 | S. cerevisiae deletion strains, locus YNL175C, strain NOP13, hits give low values 1.01 | S. cerevisiae deletion strains, locus YNL183C, strain NPR1, hits give low values 0.883 | S. cerevisiae deletion strains, locus YNL197C, strain WHI3, hits give low values 1 | S. cerevisiae deletion strains, locus YNL209W, strain ssb2, hits give low values 0.984 | S. cerevisiae deletion strains, locus YNL224C, strain SQS1, hits give low values 1 | S. cerevisiae deletion strains, locus YNL233W, strain BNI4, hits give low values 1.02 | S. cerevisiae deletion strains, locus YNL248C, strain rpa49, hits give low values 1.03 | S. cerevisiae deletion strains, locus YNL250W, strain rad50, hits give low values 1.01 | S. cerevisiae deletion strains, locus YNL271C, strain bni1, hits give low values 1.02 | S. cerevisiae deletion strains, locus YNL298W, strain CLA4, hits give low values 1.02 | S. cerevisiae deletion strains, locus YNL307C, strain MCK1, hits give low values 1.01 | S. cerevisiae deletion strains, locus YNL322C, strain KRE1 (second series), hits give low values 1 | S. cerevisiae deletion strains, locus YNL322C, strain KRE1, hits give low values 1.01 | S. cerevisiae deletion strains, locus YNR049C, strain mso1, hits give low values 0.992 | S. cerevisiae deletion strains, locus YNR052C, strain pop2, hits give low values 1.02 | S. cerevisiae deletion strains, locus YOL006C, strain TOP1, hits give low values 1.1 | S. cerevisiae deletion strains, locus YOL012C, strain htz1 0.9 | S. cerevisiae deletion strains, locus YOL147C, strain pex11, hits give low values 1.01 | S. cerevisiae deletion strains, locus YOR001W, strain rrp6, hits give low values 0.94 | S. cerevisiae deletion strains, locus YOR061W, strain CKA2, hits give low values 1.01 | S. cerevisiae deletion strains, locus YOR069W, strain VPS5, hits give low values 1.01 | S. cerevisiae deletion strains, locus YOR070C, strain gyp1, hits give low values 0.993 | S. cerevisiae deletion strains, locus YOR080W, strain dia2, hits give low values 0.982 | S. cerevisiae deletion strains, locus YOR083W, strain WHI5 (second series), hits give low values 1.03 | S. cerevisiae deletion strains, locus YOR083W, strain WHI5, hits give low values 0.994 | S. cerevisiae deletion strains, locus YOR106W, strain vam3, hits give low values 1.02 | S. cerevisiae deletion strains, locus YOR136W, strain idh2, hits give low values 1.01 | S. cerevisiae deletion strains, locus YOR144C, strain elg1, hits give low values 1.01 | S. cerevisiae deletion strains, locus YOR184W, strain ser1, hits give low values 1.01 | S. cerevisiae deletion strains, locus YOR231W, strain MKK1, hits give low values 0.996 | S. cerevisiae deletion strains, locus YOR265W, strain rbl2, hits give low values 0.982 | S. cerevisiae deletion strains, locus YOR270C, strain vph1, hits give low values 0.992 | S. cerevisiae deletion strains, locus YOR290C, strain snf2, hits give low values 1.01 | S. cerevisiae deletion strains, locus YOR316C, strain cot1, hits give low values 1.01 | S. cerevisiae deletion strains, locus YPL051W, strain arl3, hits give low values 1.03 | S. cerevisiae deletion strains, locus YPL055C, strain LGE1, hits give low values 1.05 and 1.03 | S. cerevisiae deletion strains, locus YPL078C, strain atp4, hits give low values 1.01 | S. cerevisiae deletion strains, locus YPL106C, strain sse1, hits give low values 0.952 | S. cerevisiae deletion strains, locus YPL240C, strain hsp82, hits give low values 0.981 | S. cerevisiae deletion strains, locus YPL241C, strain CIN2, hits give low values 1 and 1.01 | S. cerevisiae deletion strains, locus YPL256C, strain CLN2, hits give low values 0.956 | S. cerevisiae deletion strains, locus YPR119W, strain clb2, hits give low values 1.02 | S. cerevisiae deletion strains, locus YPR141C, strain kar3, hits give low values 1.01 | S. cerevisiae deletion strains, locus YPR163C, strain tif3, hits give low values 1.02 | S. cerevisiae deletion strains, locus YPR167C, strain met16, hits give low values 1.01 | S. cerevisiae deletion strains, strain wtn01, hits give low values 1.03 | S. cerevisiae strains, strain wild type, hits give low values 1.02
